PubChem BioAssay AID1445 (SRMLSC, 2008)
Where “and” joins values, the source holds several entries; their conditions need not be identical. Equal values may be shown once. The whole screen tested about 220,000 compounds, of which about 910 (0.41%) were called active. The entries come from a sample that favours actives as a whole. Measured potencies and affinities stand elsewhere. Unmarked numbers belong to inactive results.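 Rule for the calls: active = primary inhibition above the hit cutoff, then over 50% inhibition at one or more dose response concentrations (cut at about 23% in these data, passing the limit was not always enough); inconclusive = conflicting primary data, or primary hits not chosen for dose response; inactive = low primary inhibition, or under 50% at every dose.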

Target: Aminopeptidase N (Plasmodium falciparum (isolate 3D7)) (UniProt O96935)
Test: P. falciparum M1AAP inhibitors, biochemical, fluorogenic H-Leu-NHMec substrate, 1536-well (AID 1445);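 note: plate controls were DMSO full reaction for no effect and no enzyme background for full effect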
Details: recombinant M1AAP, H-Leu-NHMec fluorogenic kinetic assay; at 30 µM, stronger effect = higher value unless noted

Sequence of Aminopeptidase N (Plasmodium falciparum (isolate 3D7)) (O96935 whole entry, looked up): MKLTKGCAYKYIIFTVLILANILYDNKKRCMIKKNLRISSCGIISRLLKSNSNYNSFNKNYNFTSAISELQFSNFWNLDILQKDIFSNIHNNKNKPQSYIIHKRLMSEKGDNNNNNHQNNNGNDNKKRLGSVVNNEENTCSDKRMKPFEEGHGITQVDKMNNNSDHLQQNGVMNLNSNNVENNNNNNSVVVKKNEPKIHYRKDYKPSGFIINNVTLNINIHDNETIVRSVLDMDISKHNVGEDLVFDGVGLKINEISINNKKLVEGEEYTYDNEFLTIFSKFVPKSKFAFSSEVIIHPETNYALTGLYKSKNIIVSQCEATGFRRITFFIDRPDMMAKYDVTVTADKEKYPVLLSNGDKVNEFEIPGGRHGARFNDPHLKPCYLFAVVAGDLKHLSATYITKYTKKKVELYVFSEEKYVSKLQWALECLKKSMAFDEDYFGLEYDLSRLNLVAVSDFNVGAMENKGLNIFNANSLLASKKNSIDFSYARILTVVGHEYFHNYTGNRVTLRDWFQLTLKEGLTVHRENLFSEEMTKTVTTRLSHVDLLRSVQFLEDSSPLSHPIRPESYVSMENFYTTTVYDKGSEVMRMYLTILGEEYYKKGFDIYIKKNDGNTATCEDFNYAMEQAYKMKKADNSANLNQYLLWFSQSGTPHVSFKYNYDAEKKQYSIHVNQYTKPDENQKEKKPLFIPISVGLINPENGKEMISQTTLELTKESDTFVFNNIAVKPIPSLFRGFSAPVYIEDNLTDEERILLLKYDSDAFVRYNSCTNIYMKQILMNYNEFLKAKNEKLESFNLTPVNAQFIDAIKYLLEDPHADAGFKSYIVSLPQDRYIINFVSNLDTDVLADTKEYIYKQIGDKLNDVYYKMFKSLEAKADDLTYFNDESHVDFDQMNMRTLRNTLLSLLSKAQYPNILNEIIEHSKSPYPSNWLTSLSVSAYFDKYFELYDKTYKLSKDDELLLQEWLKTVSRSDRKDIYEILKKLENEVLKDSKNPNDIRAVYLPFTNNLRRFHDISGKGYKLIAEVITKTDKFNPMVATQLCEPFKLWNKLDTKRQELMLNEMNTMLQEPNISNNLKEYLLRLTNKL

Row | SMILES | inhibition
1 | N#CC(C#N)=C1C=CC=CN1/C(=C\c1ccco1)C(=O)c1ccc(-c2ccccc2)cc1 | 18.3%
2 | C/C(=N\NC(=O)CCn1nnc2ccccc21)c1cccs1 | 0%
3 | CCN(CC)CCOC(=O)c1cccc2c1-c1ccccc1C2O (centres undefined) | 1.02%
4 | C=CCOc1ccc(C2c3c(oc4ccccc4c3=O)C(=O)N2CCCN2CCOCC2)cc1 (centres undefined) | 24.2% (active)
5 | O=C1c2ccccc2C(=O)N1c1nc2nccc(-c3ccccc3)n2n1 | -0.09%
6 | O=C1C(C2=NC(c3ccccn3)C3C(=O)N(c4ccccc4)C(=O)C23)=C(O)c2ccccc21 (centres undefined) | 3.12%
7 | CC(=O)Nc1scc(C)c1-c1nc2ccccc2s1 | 2.48%
8 | COc1ccc(-c2cn3cccnc3n2)cc1NC(=O)c1ccc(Br)o1 | 11.3%
9 | O=C(/C=C/c1ccccc1Cl)N(Cc1ccccc1)C1CCS(=O)(=O)C1 (centres undefined) | 0.49%
10 | CCCCC(CC)CNC(=O)c1cccs1 (centres undefined) | -3.27%
11 | CC(=O)N1CCN(c2ccc(NC(=O)C(C)Oc3ccc(Cl)cc3Cl)cc2)CC1 (centres undefined) | 4.51%
12 | Cc1ccn2c(NCc3ccc4c(c3)OCO4)c(-c3ccc(O)cc3)nc2c1 | 3.37%
13 | O=C(Nc1nc(-c2cc3ccccc3oc2=O)cs1)c1ccco1 | 13.4%
14 | O=c1c(-c2c(O)cc(O)c3c(=O)cc(-c4ccc(O)cc4)oc23)c(-c2ccc(O)cc2)oc2cc(O)cc(O)c12 | 12%
15 | O=C(Cc1c(C(=O)O)[nH]c2ccc(Cl)cc12)Nc1ccc2c(c1)OCCO2 | 4.87%
16 | COc1ccc(NC(=O)CSc2c(C)n[nH]c2C)cc1 | 0.25%
17 | Cc1ccc(-c2nc3ccccc3c(=O)n2NC(=O)c2cccs2)cc1 | 5.47%
18 | Cc1ccc2c(CNCc3ccco3)cc(=O)oc2c1 | 7.2%
19 | COC(=O)/C(=C\Nc1cccc(Cl)c1C)c1ncc(C(F)(F)F)cc1Cl | -7.97%
20 | CCOc1ccc(NC(=O)c2ccccc2OC)cc1 | 5.95%

Row | SMILES | inhibition
21 | CSc1nnc2c3cc(C)ccc3n(Cc3ccccc3)c2n1 | 1.58%
22 | N#Cc1sc2nc(-c3cccs3)cc(-c3ccccc3)c2c1N | 13.3%
23 | CCCCCn1c(-c2ccco2)nc2nc3ccccc3nc21 | 13%
24 | Cc1ccc(C2C(=O)N(C3CCC(C)CC3)CC(=O)N2C2CC2)cc1 (centres undefined) | 6.72%
25 | CC1(C)Cc2c(sc(/N=C/N3CCCCC3)c2C#N)C(C)(C)N1 | 6.45%
26 | O=C(O)CC/C(=N\Nc1ccc([N+](=O)[O-])cc1)c1ccccc1 | 7.87%
27 | Cc1ccc(CNC(=O)C2CCCN(S(=O)(=O)c3cnc[nH]3)C2)cc1 (centres undefined) | -2.21%
28 | Cc1c(C)c2ccc(Oc3ccc([N+](=O)[O-])cc3C(F)(F)F)c(C)c2oc1=O | 6.61%
29 | CCC1(CC)Cc2ccccc2C(=O)N1 | 2.59%
30 | COc1cc2c(cc1OC)CN(C(=O)CSc1nc(C)cc(C)c1C#N)CC2 | 3.39%
31 | COC(=O)[C@@H]1CC[C@H](C)[C@@H](c2ccc(C)cc2)N1C(=O)c1ccc(/C=N/OC[C@@H](O)[C@H]2O[C@@H]3OC(C)(C)O[C@@H]3[C@H]2O)cc1 | 7.48%
32 | CCSc1nnc(-c2cc3c(s2)-c2ccccc2CC3)o1 | 19.1%
33 | Cc1ccc(NCN2C(=O)C3CC=CCC3C2=O)cc1 (centres undefined) | 2.04%
34 | COc1ccc(-n2c(=S)[nH]c3cc(C(=O)NCc4ccco4)ccc3c2=O)cc1OC | 7.75% and 12.6%
35 | Nc1nonc1-c1nc2ccccc2n1CC(=O)N/N=C\c1ccc(-c2ccc(Cl)cc2)o1 | -0.3%
36 | CCOC(=O)c1cc2sccc2n1CC(=O)OC | 5.03%
37 | CCC(CC)C(=O)NN(C(=O)c1ccncc1)C1CC(=O)N(c2ccccc2)C1=O (centres undefined) | 0.84%
38 | O=C(Nc1nc2ccccc2[nH]1)C1CC(=O)N(c2ccc3c(c2)OCCO3)C1 (centres undefined) | -0.34%
39 | O=C(CSc1ccccc1)Nc1ccc(S(=O)(=O)Nc2ncccn2)cc1 | 3.64%
40 | Cc1ccc(OCC(=O)N2CCN(c3nnc(-c4ccc(C)cc4)c4ccccc34)CC2)cc1 | 14.1%

Row | SMILES | inhibition
41 | C=CCOc1ccc(C(=O)N(Cc2ccc(N(C)C)cc2)C2CCS(=O)(=O)C2)cc1 (centres undefined) | 13%
42 | CCOC(=O)c1cc(-c2cccc([N+](=O)[O-])c2)n[nH]1 | 0.83%
43 | Cc1nn(C(=O)c2cccnc2)c(C)c1Sc1ccccc1 | 6.53%
44 | CC(C)c1ccc2oc(-c3ccc(N)cc3)nc2c1 | 4.91%
45 | CCCCNC(=O)C1CCN(S(=O)(=O)c2cnc[nH]2)CC1 | 14.7%
46 | Cc1ccc2nc(CSc3nnc(Cc4cccs4)n3C3CCCCC3)cc(=O)n2c1 | 14.2%
47 | CN1C(=O)C(C(=O)NC(C)(C)C)C2c3ccccc3OC13CCCCC23 (centres undefined) | 24.3% (active)
48 | CC1CN(Cc2c(O)ccc3c2oc(=O)c2ccccc23)CC(C)O1 (centres undefined) | 4.75%
49 | COCc1cc(C)nc(N/N=C/c2ccc(-c3ccc(C(=O)O)c(Cl)c3)o2)c1C#N | 15.5%
50 | O=C(Cn1nnc(-c2ccc3c(c2)OCO3)n1)N1CCOCC1 | 0.39%
51 | COc1cccc(OC)c1OCCCOc1ccc(C)cc1Br | 3.98%
52 | Cc1cccc(NC(=O)CN2CCSc3ccccc32)c1 | 6.82%
53 | O=C(CCC1CCCC1)N1CCN(C(=O)COc2ccccc2)CC1 | 21.1%
54 | CCC(C)[C@H](NC(=O)NC1CC1)C(=O)O (some centres undefined) | 5.68%
55 | CCN(CC)Cc1oc(CO)cc(=O)c1O | 5.8%
56 | CN(CC(=O)NC1CCCCC1)S(=O)(=O)c1ccc(Cl)cc1 | -0.77%
57 | COc1ccc(C2c3[nH]c4ccccc4c3CCN2C(=O)c2ccc(=O)n(C)n2)c(F)c1 (centres undefined) | -6.53%
58 | Cc1ccc(C)c(CS(=O)(=O)c2cn(CC(=O)N3CCC(C)CC3)c3ccccc23)c1 | 9.18%
59 | O=C1N(Cc2ccccc2)CCCC12CCCN(Cc1ccccc1)C2=O | 8.22%
